# beta cell repl = inducers of beta-cell replication in MIN6 cells; MIN6 cells proliferation, ATPlite luminescence, 48 h; cells starved in 0.2% serum; 100% = growth in 10% serum; proliferation, % at 10 µM; 0.29% of 330,000 active; AID 2380;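 active means compounds whose signal lies at least 3.5 SD above the mean of all wells on their plate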;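 further: 0% = DMSO-treated cells in low-serum medium and 100% = 10% serum control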
# NR3A LBD binder = modulates the human NR3A ligand-binding domain. NR3A LBD differential scanning fluorimetry, Tm shift; 0% = protein alone, 100% = glycine-bound protein. Tm shift relative to glycine control, % at 25 µM. 2.5% of 340,000 active;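 active means melting temperature shift of at least 10% of the positive control shift, at one fixed dose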
# MPTP inh = inhibitors of mitochondrial permeability transition pore; isolated mouse mitochondria, Ca2+ swelling absorbance, 30 min; inhibition, % at 10 µM; 1.4% of 360,000 active;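 active means inhibition of 50% or more, scaled per plate between neutral and stimulator controls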;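 further: 0% = DMSO wells given calcium and 100% = 1 mM EGTA wells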
# p-CIP stab down = lowers stability of the mouse p/CIP coactivator protein; Q05BA5; F442A p/CIP-EGFP cells, EGFP fluorescence, 16 h; decrease of EGFP signal, % at 10 µM; 0.01% of 290,000 active; AID 1984;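 active means EGFP signal decrease of at least 30% at 10 µM or well 3 SD below plate mean, unless failing retest; inactive means the rest, including hits failing retest or dose response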
# FAS-TE inh = blocks the thioesterase domain of human fatty acid synthase | 0.67% of 360,000 active | inhibition, % at 15 µM | recombinant FAS-TE, OMFH fluorogenic substrate, fluorescence endpoint | AID 602261 | P49327;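 active means compounds whose normalised, plate-corrected inhibition of enzyme fluorescence in the single-dose primary screen is 50% or more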;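 further: 0% = DMSO with enzyme and 100% = substrate without enzyme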
# Rh123 counter = mitochondrial membrane potential, counter-screen | shares compounds with MPTP inh | isolated mitochondria, Rhodamine 123 fluorescence | inhibition, % at 10 µM | 78% of 5,000 active | AID 624504; in the data active means inhibition above about 22%;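 further: 0% = DMSO vehicle and 100% = positive control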
# MPTP abs DR = MPTP inhibition, dose response swelling confirmation; 58% of 780 active; isolated mitochondria swelling, absorbance; IC50, µM; shares compounds with MPTP inh; AID 651561; in the data active means IC50 below about 20 µM
# MPTP cs DR = active in counter-screen for permeability transition pore inhibitors; shares compounds with MPTP inh; 49% of 780 active; isolated mitochondria counterscreen, fluorescence read-out; IC50, µM; AID 651564; in the data active means IC50 below about 80 µM
# An asterisk follows results filed as active; i = inactive; . = no result given. Most compounds without a hit are left out; they make up all but 4.1% or so of the library.
SMILES,beta cell repl,NR3A LBD binder,MPTP inh,p-CIP stab down,FAS-TE inh,Rh123 counter,others
O=c1[nH]c2cc(Cl)c(Br)cc2o1,.,2,6,.,-7,.,
CCCCOc1ccc(S(=O)(=O)Nc2cccnc2)cc1,-1,-2,72*,-18,-7,59*,
O=C(C1CCC1)N1CCN(c2ccnc3cc(Cl)ccc23)CC1,-1,1,11,-10,0,.,
O=C(Nc1ccc(Br)c(C(F)(F)F)c1)c1ccc(C(F)(F)F)cc1,-3,24*,83*,-5,46,87*,
CN(c1ccc(C(=O)Nc2cccnc2)cc1)S(=O)(=O)c1ccc(Cl)cc1,-1,2,2,-4,7,.,
N#CC(C(=O)Nc1ccccc1)=C1CCCCC1,-3,0,1,8,-2,.,
COc1ccc(Cl)cc1CN1CCN(c2nc(C)cc(C)c2C#N)CC1,0,3,2,-9,16,.,
O=C(CNc1cccc(S(=O)(=O)N2CCCC2)c1)Nc1cccc(F)c1,0,0,1,.,1,.,
O=C(Nc1ccccc1)Nc1ccc(F)c([N+](=O)[O-])c1,-6,26*,94*,-6,48,99*,
CC(C)(C)OC(=O)N1CCCN(C(c2cc3ccccc3o2)c2nnnn2C(C)(C)C)CC1 (stereo not given),.,.,1,.,18,.,
CN1CCN(c2ccc(NC(=O)c3cccc(OCc4ccccc4)c3)cc2)CC1,-4,-1,107*,-1,-4,-17,MPTP abs DR=6.6*;MPTP cs DR=>80
O=C(Nc1ccc(C(O)(C(F)(F)F)C(F)(F)F)cc1)c1ccc(Cl)c([N+](=O)[O-])c1,-3,13*,83*,-2,49,67*,
COc1ccc(NC(=O)c2cc(-c3cc(C)cc(C)c3O)n[nH]2)cc1Cl,-6,36*,95*,2,16,63*,
C/C(=N\N(Cc1ccccc1)c1ccccc1)c1ccncc1,1,0,1,-12,16,.,
COc1ccc(OCC(=O)N2CCN(c3nnc(-c4ccc(C)cc4)c4ccccc34)CC2)cc1,-4,0,60*,-14,16,15,MPTP abs DR=20*;MPTP cs DR=22*
O=C(NC1CCCCC1)C(c1cccs1)N(Cc1cccs1)C(=O)c1cccs1 (stereo not given),-3,2,7,-2,21,.,
Cc1ccc(S(=O)(=O)N2CCN(c3ncnc4sccc34)CC2)cc1,-7,-26,82*,-6,12,85*,
COC(=O)C1CCN(Cc2ccc(OCCCN3CCN(c4ccc([N+](=O)[O-])cc4)CC3)cc2)CC1,-4,0,96*,-2,11,82*,
O=C1C=C(c2ccccc2)C(c2ccccc2)C1O (stereo not given),.,8,0,.,-2,.,
CSc1cccc(NC(=S)Nc2ccc(F)cc2)c1,-6,14*,73*,-1,4,85*,
O=C(Nc1ccc(-c2nc3c(ccc4ccccc43)o2)cc1)c1ccco1,-4,35*,2,0,4,.,
O=C(CSc1nnc(Cn2nnc3ccccc32)o1)N(Cc1ccc(F)cc1)c1ccccc1,-4,2,85*,-13,22,94*,
O=C(NCc1cccc(F)c1)c1[nH]c(C(F)(F)F)nc1-c1ccccc1,.,.,1,.,-9,.,
CC1=C(C)/C(=N\OS(=O)(=O)c2ccccc2)C=CC1=O,-3,4,109*,1,4,99*,
CC(=O)c1ccc(NC(=S)NCCc2cccc(Cl)c2)cc1,-5,26*,86*,-17,18,95*,
SMILES,beta cell repl,NR3A LBD binder,MPTP inh,p-CIP stab down,FAS-TE inh,Rh123 counter,others
COc1ccc(C(O)c2nc(-c3cccs3)cs2)cc1 (stereo not given),.,.,0,.,2,.,
CC(C)CN(C(=O)COC(=O)CCSc1ccc(Cl)cc1)c1c(N)n(Cc2ccccc2)c(=O)[nH]c1=O,.,.,1,.,-7,.,
CN1/C(=C/C=C/c2n(C)c3cc([N+](=O)[O-])c([N+](=O)[O-])cc3[n+]2C)C(C)(C)c2ccccc21,.,.,81*,.,44,-9,MPTP abs DR=i;MPTP cs DR=<2.5*
COC[C@@H]1CCCN1[C@H]1CS(=O)(=O)N[C@@H]1COCc1ccccc1,.,.,1,.,-7,.,
O=C(NC(c1ccccc1)c1ccc2ccccc2n1)C1CCN(Cc2ccc(Cl)c(Cl)c2)CC1 (stereo not given),.,.,0,.,12,.,
O=C(Nc1ccc2c(c1)OCO2)N1CCCC1,3,-1,82*,-1,-8,85*,
CCc1nc2ccc(C(=O)Nc3ccc(Cl)c(Cl)c3)cn2c1N(C)Cc1ccc(OC)cc1,.,.,7,.,21,.,
c1cc(-c2cc3nc(NC4CCCCC4)ccn3n2)ccc1OCCN1CCOCC1,.,.,-1,.,6,.,
CCc1cc2cc(C)cc(C)c2nc1SCC(=O)N1CCN(C(=O)c2ccco2)CC1,-4,-1,64*,0,14,30*,
COC(=O)c1c(C)oc2ccc(N(C(=O)c3ccncc3)S(=O)(=O)c3ccc(C)cc3C)cc12,-5,1,62*,-1,38,29*,
CCc1ccc(Nc2cc(C(=O)NCCCN3CCOCC3)c3ccccc3n2)cc1,-4,-6,52*,6,4,-25,MPTP abs DR=i;MPTP cs DR=>80
COc1ccc(Nc2cc(C)nc(NCc3ccccc3)n2)cc1,-4,-3,57*,-19,-2,47*,
Cc1ccccc1CC1(CO)CCCN(C(=O)c2cccc(Cl)c2)C1 (stereo not given),-5,-2,3,5,6,.,
COc1ccc(-c2nc3ccc(Cl)cn3c2Cc2ccc(C)cc2)cc1OC,.,.,0,.,-1,.,
N#Cc1ccsc1NC(=O)c1ccc(Cl)c([N+](=O)[O-])c1,-7,4,82*,10,10,71*,
COc1ccc(/C=N/Nc2nonc2N)cc1OC,-2,-8,1,-2,-9,.,
Cc1cc(N(C)/N=C/c2ccccc2)nc(-c2ccccc2O)n1,-4,-1,2,-15,22,.,
C1=C(c2ccc(-c3ccccc3)cc2)Nc2ncnn2C1c1ccco1 (stereo not given),.,-9,58*,-133,-219,9,
CC(C)(C)NC(=O)/C(=C/c1ccccc1F)NC(=O)c1ccc([N+](=O)[O-])cc1,-3,2,0,-7,42,.,
COc1ccc(C(=O)/C(C#N)=N/Nc2ccccc2[N+](=O)[O-])cc1,0,2,95*,-11,-1,88*,
Cc1ccc(S(=O)(=O)N2CCC(=O)N(CCOCc3ccc(C(F)(F)F)cc3)CC2)cc1,-8,-3,78*,-11,22,99*,
Cc1csc2c(N3CCN(C(=O)Nc4ccccc4)CC3)ncnc12,0,2,54*,-18,-1,24*,

# Bioassay records: PubChem BioAssay, Sanford-Burnham Center for Chemical Genomics
